Assay results published in the supplement of paper PMC10941209.

The compounds below were run on HFF (assay: cell viability relative to DMSO control; higher = less cytotoxic). Conditions: 1 µM; 72 h.
Method: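 Single-dose cytotoxicity screen of the MMV Pandemic Response Box at 1 uM on human foreskin fibroblasts (HFF), 72 h at 37 C. Viability measured by MTT (OD 550 nm) and normalised to the DMSO control (% survival).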
`O=C(Nc1cccc(C2=NCCN2)c1)c1ccc(-c2ccc(C(=O)Nc3cccc(C4=NCCN4)c3)cc2)cc1` was tested, and the cell viability was 63.4%. `NC1C2CC3CC(C2)CC1C3` (stereo not given) was tested, and the cell viability was 66.1%. Compound `COC(=O)Nc1nc2cc(Sc3ccccc3)ccc2[nH]1` has a cell viability of 71.9%. Compound `Cc1ccc(Oc2ccccc2-c2csc(N=C3NCCCN3)n2)c(C)c1` has a cell viability of 68.5%. For `CC(Cc1ccccc1)C(=O)Nc1ccc(Cl)cc1C(=O)O` (stereo not given), the cell viability was 65%. With `Cc1cc(NS(=O)(=O)c2ccc(-c3ccc(F)cc3F)cc2)no1` the cell viability was 69.4%. Work on `COc1cc(Cc2cnc(N)nc2N)cc(OC)c1OC` yielded a cell viability of 64.8%. With `c1ccc(Cn2c(-c3ccccn3)nc3ccccc32)cc1` the cell viability was 63.2%. For `N=c1n(CCN2CCCCC2)c2ccccc2n1CC(O)COc1ccc(Cl)cc1Cl` (stereo not given), the cell viability was 81.4%. `NC(=S)N/N=C/c1ncccc1N` was tested, and the cell viability was 65.3%. Compound `O=C(N[C@H](CCS)C(=O)N[C@H](Cc1ccccc1)C(=O)O)c1cc2ccccc2[nH]1` has a cell viability of 67.6%. `O=C(O)c1cc(-c2ccc(Br)cc2)nc2ccc(Cl)cc12` was tested, and the cell viability was 57.6%. `COc1cc(Cc2cnc(N)nc2N)c2c(c1OC)OC(C1CC1)C=C2` (stereo not given) showed a cell viability of 74.3%. `Nc1nc(NC2Cc3ccc(F)cc3C2)nc(N2CCCCC2)n1` (stereo not given) showed a cell viability of 72.4%. Work on `Fc1ccc2c(/C=C/c3nnn[nH]3)c[nH]c2c1` yielded a cell viability of 71.2%. `CC(C)(C)c1cc(CCC(=O)N2CCC2)cc(C(C)(C)C)c1O` gave a cell viability of 72.6%. `CCNC(=O)Nc1cn2c(-c3ncc(CC)cn3)cc(-c3cccnc3)cc2n1` gave a cell viability of 71.6%. `Cc1nc(Nc2ccc(F)cc2)nc(N2CCc3ccccc3C2C)c1C` (stereo not given) was tested, and the cell viability was 65.9%. In the case of `CCc1cc(O)c(Oc2ccc(C(N)=O)cc2F)cc1F`, the cell viability is reported as 67.9%. Compound `C[Si]1(C)CCN(Cc2cc(-c3ccc(Cl)cc3)n(-c3ccc(Cl)cc3)n2)CC1` has a cell viability of 82.5%. `Cc1c[nH]c(=O)nc1NCc1ccccc1` gave a cell viability of 66.7%. Compound `CCOC(=O)N1CCN(c2ccc(Cl)cc2)CC1` has a cell viability of 64%. Work on `CC(C)(C)c1cc(C(=O)/C(C#N)=N/Nc2cccc(Cl)c2)no1` yielded a cell viability of 53%. With `O=c1nc(N2CCN(CC3CCCCC3)CC2)sc2c([N+](=O)[O-])cc(C(F)(F)F)cc12` the cell viability was 57.6%. Compound `O=C(c1ccccc1)N1CCN(c2ccccc2NC(=O)C(Cl)(Cl)Cl)CC1` has a cell viability of 65%. `CC(C)(C)OC(=O)NCc1ccc(C(=O)N[C@H]2CCOC2=O)cc1` gave a cell viability of 65.7%. Work on `N[C@H](CCC(=O)N[C@@H](Cc1c[nH]c2ccccc12)C(=O)O)C(=O)O` yielded a cell viability of 61.9%. In the case of `COc1ccc(C[C@@H](C)[C@@H](C)Cc2ccc(OC)c(OC)c2)cc1OC`, the cell viability is reported as 65.2%. `CCc1c(O)nc2ccc(F)cc2c1OCC1CCC1` showed a cell viability of 56.8%. For `O=C1[C@H](CC[C@H](O)c2ccc(F)cc2)[C@@H](c2ccc(O)cc2)N1c1ccc(F)cc1`, the cell viability was 73%. For `N#Cc1cc([N+](=O)[O-])ccc1Oc1ccccc1Cl`, the cell viability was 72.5%. Work on `OC1O[C@H](CSc2ccc(F)cc2)[C@@H](O)[C@H]1O` (stereo not given in full) yielded a cell viability of 67.7%. `CCC(C)(C)c1ccc(CC(C)CN2C[C@@H](C)O[C@@H](C)C2)cc1` (stereo not given in full) gave a cell viability of 65%. `NC(=O)c1[nH]c2ccc(S(N)(=O)=O)cc2c1-c1ccccc1` showed a cell viability of 75.8%. For `Cc1c(N)cccc1Cn1ccc(OCCc2cccs2)cc1=O`, the cell viability was 60.5%. For `O=C(NCc1ccc2c3c(cccc13)C(=O)N2)c1cccs1`, the cell viability was 62.2%. In the case of `Cc1cc(Nc2ccc(F)cc2)nc(SCc2nc3ccccc3[nH]2)n1`, the cell viability is reported as 66%. With `CC(C)n1cnc2c(NCc3ccccc3)nc(NCc3ccccc3)nc21` the cell viability was 65.3%. For `O=C(NCc1ncc(C(F)(F)F)cc1Cl)c1c(Cl)cccc1Cl`, the cell viability was 74.8%. For `COC1CC2CCC(C)C(O)(O2)C(=O)C(=O)N2CCCCC2C(=O)OC(C(C)CC2CCC(OCCO)C(OC)C2)CC(=O)C(C)/C=C(\C)C(O)C(OC)C(=O)C(C)CC(C)/C=C/C=C/C=C/1C` (stereo not given), the cell viability was 60.8%.
